Measurements as given in the supplement of paper PMC10849652.
The full data set covers some 8,800 targets. This sample favours those with a hit. About 0.5% of all pairs of compound and target were hits.

Tests used:
Test in all cases: log2 fold change, soluble protein after heating vs DMSO (PISA); higher = thermal stabilisation; K562 lysate, 10 uM; active = over 0.2 and 3.5 SD of the protein, either way, in both replicates (recomputed)
[1] = compound: NCC(=O)Nc1ccc(-n2nc(C(F)(F)F)cc2-c2ccc3c(ccc4ccccc43)c2)cc1
Outline: (§1)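 Dounce homogenisation of K562 pellets in PBS pH 7.4 with 1 mM MgCl2 produced a crude extract, used at 1 mg/mL protein. Exposure to 10 μM compound lasted 30 min, and aliquots were then heated for 3 min across 48°C-58°C, pooled and brought to 0.5% NP-40 at 4°C. The supernatant after 21,000xg for 90 min was quantified by TMTpro 16plex LC-MS/MS with channel sums equalised. Duplicate values are given as log-two fold change in thermal stability relative to solvent controls.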

vorinostat = compound: O=C(CCCCCCC(=O)Nc1ccccc1)NO [vorinostat]
Outline: as §1

silmitasertib = compound: O=C(O)c1ccc2c(c1)nc(Nc1cccc(Cl)c1)c1ccncc12 [silmitasertib]
Outline: as §1

[2] = compound: O=C1NC(=O)C(c2cnc3ccccn23)=C1c1cn2c3c(cc(F)cc13)CN(C(=O)N1CCCCC1)CC2
Outline: as §1

entospletinib = compound: c1cn2cc(-c3ccc4cn[nH]c4c3)nc(Nc3ccc(N4CCOCC4)cc3)c2n1 [entospletinib]
Outline: as §1

Measured: log2 fold change

PPOX (UniProt P50336)
inactive: [1] 0 | vorinostat -0.142 | silmitasertib 0.11 | [2] 0.016 | entospletinib 0

PDF (UniProt Q9HBH1)
inactive: [1] -0.095 | vorinostat -0.232 | silmitasertib 0.044 | [2] 0 | entospletinib -0.004

PDXK (UniProt O00764)
inactive: [1] -0.005 | vorinostat 0.073 | silmitasertib -0.008 | [2] 0.026 | entospletinib -0.009

POC5 (UniProt Q8NA72)
active: vorinostat -0.36
inactive: [1] -0.128 | silmitasertib -0.021 | [2] 0.02 | entospletinib -0.184

PRKCD (UniProt Q05655)
inactive: [1] 0.008 | vorinostat -0.075 | silmitasertib -0.006 | [2] -0.005 | entospletinib 0.019

PCF11 (UniProt O94913)
inactive: [1] 0.043 | silmitasertib -0.023 | [2] -0.001 | entospletinib 0.016
active: vorinostat -0.339

PRKAR2A (UniProt P13861)
inactive: [1] 0.005 | vorinostat -0.037 | silmitasertib -0.008 | [2] -0.06 | entospletinib -0.035

PRIM2 (UniProt P49643)
Sequence of UniProt P49643 (P49643 whole entry, looked up): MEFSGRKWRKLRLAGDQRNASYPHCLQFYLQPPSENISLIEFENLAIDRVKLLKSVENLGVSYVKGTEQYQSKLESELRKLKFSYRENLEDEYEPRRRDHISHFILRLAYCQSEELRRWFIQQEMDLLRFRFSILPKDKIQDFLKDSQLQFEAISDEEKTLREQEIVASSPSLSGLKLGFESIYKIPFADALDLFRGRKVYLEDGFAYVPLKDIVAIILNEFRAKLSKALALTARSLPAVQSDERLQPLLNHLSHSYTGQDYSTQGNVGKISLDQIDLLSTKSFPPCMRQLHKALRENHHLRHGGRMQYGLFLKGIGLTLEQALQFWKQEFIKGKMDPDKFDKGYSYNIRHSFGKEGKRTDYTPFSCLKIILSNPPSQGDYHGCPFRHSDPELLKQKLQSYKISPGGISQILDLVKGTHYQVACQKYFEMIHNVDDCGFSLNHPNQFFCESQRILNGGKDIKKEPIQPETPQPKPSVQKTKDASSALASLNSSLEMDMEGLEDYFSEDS
active: vorinostat -0.296
inactive: [1] -0.008 | silmitasertib 0.09 | [2] 0 | entospletinib 0.003

PIR (UniProt O00625)
Sequence of UniProt O00625 (O00625 whole entry, looked up): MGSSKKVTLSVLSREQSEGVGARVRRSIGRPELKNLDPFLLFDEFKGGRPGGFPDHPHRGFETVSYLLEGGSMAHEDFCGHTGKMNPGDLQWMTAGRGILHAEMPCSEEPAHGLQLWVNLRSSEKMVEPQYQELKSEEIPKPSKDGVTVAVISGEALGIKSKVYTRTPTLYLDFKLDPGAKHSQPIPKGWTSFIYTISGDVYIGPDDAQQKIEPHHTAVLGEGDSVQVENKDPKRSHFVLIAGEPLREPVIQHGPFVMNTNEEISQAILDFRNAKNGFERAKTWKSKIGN
inactive: [1] 0.015 | vorinostat 0.035 | silmitasertib -0.049 | [2] -0.013 | entospletinib -0.035

POLD1 (UniProt P28340)
inactive: [1] 0.016 | silmitasertib 0.016 | [2] 0.005 | entospletinib -0.009
active: vorinostat -0.245

PCBP2 (UniProt H3BRU6)
active: vorinostat -0.662
inactive: [1] 0.139 | silmitasertib -0.102 | [2] -0.053 | entospletinib 0.061

PKP3 isoform 2 (UniProt Q9Y446)
inactive: [1] -0.021 | silmitasertib -0.043 | [2] -0.063 | entospletinib 0.002
active: vorinostat -0.286

PPIL2 (UniProt Q13356)
Sequence of UniProt Q13356 (Q13356 whole entry, looked up): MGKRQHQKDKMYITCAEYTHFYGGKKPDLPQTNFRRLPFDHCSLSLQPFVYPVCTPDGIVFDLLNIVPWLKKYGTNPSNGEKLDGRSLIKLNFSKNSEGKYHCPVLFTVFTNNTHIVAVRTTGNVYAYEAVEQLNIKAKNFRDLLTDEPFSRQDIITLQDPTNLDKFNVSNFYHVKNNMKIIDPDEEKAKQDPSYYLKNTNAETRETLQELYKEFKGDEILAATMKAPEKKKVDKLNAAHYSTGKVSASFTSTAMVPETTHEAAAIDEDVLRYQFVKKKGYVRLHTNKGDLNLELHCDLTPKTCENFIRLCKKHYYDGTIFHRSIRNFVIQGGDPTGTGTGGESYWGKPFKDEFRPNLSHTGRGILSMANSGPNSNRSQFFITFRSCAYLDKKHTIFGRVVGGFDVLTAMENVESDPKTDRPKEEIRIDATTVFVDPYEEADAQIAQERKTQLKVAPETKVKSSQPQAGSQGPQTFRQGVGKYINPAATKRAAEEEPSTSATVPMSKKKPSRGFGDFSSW
active: vorinostat -0.32
inactive: [1] 0.015 | silmitasertib 0.019 | [2] -0.009 | entospletinib 0.014

PRAME (UniProt P78395)
Sequence of UniProt P78395 (P78395 whole entry, looked up): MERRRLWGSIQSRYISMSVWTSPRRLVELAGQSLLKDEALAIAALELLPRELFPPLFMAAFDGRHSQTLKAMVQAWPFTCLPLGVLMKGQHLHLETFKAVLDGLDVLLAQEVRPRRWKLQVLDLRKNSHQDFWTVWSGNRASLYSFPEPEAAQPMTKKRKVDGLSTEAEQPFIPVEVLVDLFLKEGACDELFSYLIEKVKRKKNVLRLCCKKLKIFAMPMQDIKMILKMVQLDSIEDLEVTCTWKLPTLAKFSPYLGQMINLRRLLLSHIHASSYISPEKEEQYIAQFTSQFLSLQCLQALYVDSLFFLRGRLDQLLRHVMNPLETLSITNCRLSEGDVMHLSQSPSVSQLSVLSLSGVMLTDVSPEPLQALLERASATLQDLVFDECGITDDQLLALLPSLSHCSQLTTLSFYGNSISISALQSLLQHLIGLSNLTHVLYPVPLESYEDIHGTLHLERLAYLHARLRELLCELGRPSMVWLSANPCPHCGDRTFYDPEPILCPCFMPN
active: vorinostat -0.283
inactive: [1] 0.025 | silmitasertib 0.043 | [2] 0.004 | entospletinib 0.048

PTK2 (UniProt Q05397)
Sequence of UniProt Q05397 (Q05397 whole entry, looked up): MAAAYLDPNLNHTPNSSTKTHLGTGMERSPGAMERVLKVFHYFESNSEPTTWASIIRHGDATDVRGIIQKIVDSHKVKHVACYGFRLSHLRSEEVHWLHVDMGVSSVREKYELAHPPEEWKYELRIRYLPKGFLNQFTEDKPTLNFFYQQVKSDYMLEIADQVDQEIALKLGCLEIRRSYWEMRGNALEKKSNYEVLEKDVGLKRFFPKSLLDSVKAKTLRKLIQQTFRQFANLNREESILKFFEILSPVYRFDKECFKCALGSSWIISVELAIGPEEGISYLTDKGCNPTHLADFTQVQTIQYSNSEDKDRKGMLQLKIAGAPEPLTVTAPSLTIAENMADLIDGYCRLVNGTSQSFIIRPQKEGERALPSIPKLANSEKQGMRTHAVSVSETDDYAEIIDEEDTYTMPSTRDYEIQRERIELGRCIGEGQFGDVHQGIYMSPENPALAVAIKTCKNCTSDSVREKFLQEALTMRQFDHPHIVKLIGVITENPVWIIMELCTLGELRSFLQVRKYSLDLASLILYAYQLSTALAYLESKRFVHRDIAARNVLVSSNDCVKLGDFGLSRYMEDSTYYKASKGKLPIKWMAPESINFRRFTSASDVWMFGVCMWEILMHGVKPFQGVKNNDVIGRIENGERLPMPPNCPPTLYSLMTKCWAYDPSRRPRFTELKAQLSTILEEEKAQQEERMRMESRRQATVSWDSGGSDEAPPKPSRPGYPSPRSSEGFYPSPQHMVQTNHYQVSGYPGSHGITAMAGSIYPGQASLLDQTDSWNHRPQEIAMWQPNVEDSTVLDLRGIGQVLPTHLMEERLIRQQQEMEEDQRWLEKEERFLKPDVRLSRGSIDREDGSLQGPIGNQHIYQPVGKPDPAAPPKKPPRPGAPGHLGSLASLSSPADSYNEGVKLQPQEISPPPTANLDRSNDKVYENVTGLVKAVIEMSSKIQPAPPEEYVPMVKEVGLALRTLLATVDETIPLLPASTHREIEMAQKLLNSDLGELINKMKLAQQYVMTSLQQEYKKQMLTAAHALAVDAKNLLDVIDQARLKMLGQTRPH
inactive: [1] -0.017 | vorinostat -0.137 | silmitasertib 0 | [2] -0.056 | entospletinib 0.175

PFKP (UniProt Q01813)
inactive: [1] 0.004 | vorinostat 0.009 | silmitasertib 0.008 | [2] 0.03 | entospletinib 0.049

PPME1 isoform 4 (UniProt Q9Y570)
inactive: [1] -0.02 | vorinostat -0.03 | silmitasertib 0.013 | [2] 0.005 | entospletinib 0.031

PRKD2 isoform 3 (UniProt Q9BZL6)
Sequence of UniProt Q9BZL6 (Q9BZL6 whole entry, looked up): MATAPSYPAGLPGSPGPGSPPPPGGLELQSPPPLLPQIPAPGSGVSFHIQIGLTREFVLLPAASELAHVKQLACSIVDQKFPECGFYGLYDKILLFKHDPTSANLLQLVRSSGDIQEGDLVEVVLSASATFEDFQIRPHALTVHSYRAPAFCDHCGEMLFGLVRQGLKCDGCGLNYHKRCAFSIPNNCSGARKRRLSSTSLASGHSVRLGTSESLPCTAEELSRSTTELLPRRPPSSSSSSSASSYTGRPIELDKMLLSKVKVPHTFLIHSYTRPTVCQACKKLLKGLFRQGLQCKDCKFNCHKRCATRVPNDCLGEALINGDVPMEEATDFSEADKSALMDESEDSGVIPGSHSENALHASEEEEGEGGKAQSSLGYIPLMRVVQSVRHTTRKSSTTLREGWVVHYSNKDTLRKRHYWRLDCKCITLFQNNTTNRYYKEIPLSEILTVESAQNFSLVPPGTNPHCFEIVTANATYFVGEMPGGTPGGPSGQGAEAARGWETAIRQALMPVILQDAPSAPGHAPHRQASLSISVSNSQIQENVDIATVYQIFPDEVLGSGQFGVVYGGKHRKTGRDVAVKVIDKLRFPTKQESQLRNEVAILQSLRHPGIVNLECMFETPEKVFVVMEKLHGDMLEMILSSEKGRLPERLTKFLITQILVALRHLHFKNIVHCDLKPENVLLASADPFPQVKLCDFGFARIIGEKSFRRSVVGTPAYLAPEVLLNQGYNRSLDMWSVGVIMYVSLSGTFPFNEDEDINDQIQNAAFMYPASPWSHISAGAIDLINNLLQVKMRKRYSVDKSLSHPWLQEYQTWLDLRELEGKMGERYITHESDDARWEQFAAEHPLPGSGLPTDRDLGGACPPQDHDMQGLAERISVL
active: vorinostat -0.326
inactive: [1] -0.043 | silmitasertib 0.051 | [2] 0.088 | entospletinib 0.052

PRPF38A (UniProt Q8NAV1)
inactive: [1] -0.059 | vorinostat -0.278 | silmitasertib 0.03 | [2] 0.03 | entospletinib 0.055

PHGDH (UniProt O43175)
Sequence of UniProt O43175 (O43175 whole entry, looked up): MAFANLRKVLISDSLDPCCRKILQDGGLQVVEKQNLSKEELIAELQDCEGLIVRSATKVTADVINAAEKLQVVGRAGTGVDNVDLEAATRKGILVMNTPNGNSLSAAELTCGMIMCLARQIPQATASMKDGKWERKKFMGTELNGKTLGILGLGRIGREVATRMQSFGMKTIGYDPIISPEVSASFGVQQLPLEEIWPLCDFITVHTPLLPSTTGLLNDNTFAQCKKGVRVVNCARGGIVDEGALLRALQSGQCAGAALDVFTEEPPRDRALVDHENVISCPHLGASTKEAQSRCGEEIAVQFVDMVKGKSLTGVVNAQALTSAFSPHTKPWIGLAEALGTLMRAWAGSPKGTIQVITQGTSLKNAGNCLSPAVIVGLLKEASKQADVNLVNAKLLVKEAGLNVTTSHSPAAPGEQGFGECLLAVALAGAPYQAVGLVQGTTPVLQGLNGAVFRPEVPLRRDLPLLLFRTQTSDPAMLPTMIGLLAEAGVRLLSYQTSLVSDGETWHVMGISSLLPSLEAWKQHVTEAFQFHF
inactive: [1] 0.023 | silmitasertib 0.031 | [2] 0.028 | entospletinib 0.016
active: vorinostat -0.939

PCLAF (UniProt Q15004)
active: vorinostat -0.29
inactive: [1] 0.022 | silmitasertib -0.029 | [2] -0.025 | entospletinib 0.009

PDIA4 (UniProt P13667)
inactive: [1] 0.001 | vorinostat 0.119 | silmitasertib -0.011 | [2] 0.021 | entospletinib 0.004

PSMB9 (UniProt P28065)
Sequence of UniProt P28065 (P28065 whole entry, looked up): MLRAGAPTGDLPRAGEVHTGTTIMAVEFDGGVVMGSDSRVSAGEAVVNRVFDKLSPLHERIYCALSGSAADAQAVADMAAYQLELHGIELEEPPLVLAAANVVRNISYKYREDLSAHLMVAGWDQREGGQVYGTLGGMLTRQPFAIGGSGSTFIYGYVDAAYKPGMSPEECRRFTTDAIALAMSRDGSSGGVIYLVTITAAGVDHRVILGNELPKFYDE
inactive: [1] 0.07 | vorinostat 0.057 | silmitasertib 0.008 | [2] 0.081 | entospletinib 0

PRPH isoform 2 (UniProt P41219)
Sequence of UniProt P41219 (P41219 whole entry, looked up): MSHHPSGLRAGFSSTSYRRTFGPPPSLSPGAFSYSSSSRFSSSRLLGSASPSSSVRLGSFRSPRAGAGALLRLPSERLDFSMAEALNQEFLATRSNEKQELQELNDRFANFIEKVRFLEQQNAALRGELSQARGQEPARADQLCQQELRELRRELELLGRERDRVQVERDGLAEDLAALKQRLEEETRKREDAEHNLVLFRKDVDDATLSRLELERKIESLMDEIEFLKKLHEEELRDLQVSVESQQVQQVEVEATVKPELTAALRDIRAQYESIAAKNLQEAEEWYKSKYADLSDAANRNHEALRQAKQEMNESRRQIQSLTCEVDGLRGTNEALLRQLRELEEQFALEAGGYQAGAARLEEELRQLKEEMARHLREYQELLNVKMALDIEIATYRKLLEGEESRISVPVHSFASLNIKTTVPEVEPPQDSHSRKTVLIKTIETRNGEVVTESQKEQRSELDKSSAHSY
inactive: [1] 0 | vorinostat 0.112 | silmitasertib 0.001 | [2] -0.098 | entospletinib -0.052

PRMT5 (UniProt O14744)
inactive: [1] 0.012 | vorinostat 0.013 | silmitasertib -0.037 | [2] 0.001 | entospletinib 0.013
